Laboratory results reported in PubChem BioAssay AID1159580 (chemical genetic matrix, 2015).
Several values for one entry are separate records, joined by “and”; a condition that tells them apart may be missing. Equal entries are not always repeated. The whole screen tested about 5,500 compounds, of which about 2,000 (36%) were called active. Inconclusive results (about 18%) are left out. Rule as the data show it: active = normalized growth mostly below about 0.91 (no sharp cut-off); inconclusive = no clear call, values can overlap the other calls; inactive = mostly above about 0.92. The list shows a part of the results.

Assay: chemical genetic growth profiling, strain panel (AID 1159580);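 also: tested at 20 µM; growth read once vehicle control cultures reached saturation at 30 °C; 1 = growth at the plate median or of vehicle wells; lower values mean less growth of the strain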
Settings: S. cerevisiae deletion strains, growth OD

Measured: normalized growth

CN1Cc2c(N)cccc2C(c2ccccc2)C1 (centres undefined)
inactive: locus YAL013W, strain DEP1, active compounds read low 1.01 | locus YAL021C, strain ccr4, active compounds read low 0.991 | locus YAL026C, strain drs2, active compounds read low 0.997 | locus YAL030W, strain snc1, active compounds read low 0.996 | locus YAL040C, strain CLN3, active compounds read low 0.991 | locus YBL061C, strain skt5, active compounds read low 1.01 | locus YBR009C, strain hhf1, active compounds read low 1.02 | locus YBR021W, strain FUR4, active compounds read low 1.01 | locus YBR023C, strain chs3, active compounds read low 1.02 | locus YBR171W, strain sec66, active compounds read low 1.02 | locus YBR229C, strain ROT2, active compounds read low 1.01 | locus YBR231C, strain swc5, active compounds read low 1 | locus YBR279W, strain paf1, active compounds read low 1.03 | locus YCL011C, strain gbp2, active compounds read low 1 | locus YCL016C, strain dcc1, active compounds read low 0.997 | locus YCL029C, strain bik1, active compounds read low 1 | locus YCL061C, strain MRC1 (second series), active compounds read low 0.989 | locus YCL069W, strain vba3, active compounds read low 1.01 | locus YCR088W, strain abp1, active compounds read low 1.01 | locus YDL005C, strain med2, active compounds read low 1 | locus YDL035C, strain GPR1, active compounds read low 1.02 | locus YDL040C, strain nat1, active compounds read low 1.01 | locus YDL074C, strain BRE1, active compounds read low 0.993 | locus YDL101C, strain DUN1, active compounds read low 1.01 | locus YDL134C, strain PPH21, active compounds read low 1.01 | locus YDL185W, strain tfp1, active compounds read low 1.01 | locus YDL192W, strain arf1, active compounds read low 1.02 | locus YDR001C, strain nth1, active compounds read low 1.01 | locus YDR069C, strain doa4, active compounds read low 1.02 | locus YDR101C, strain arx1, active compounds read low 1.01 | locus YDR137W, strain rgp1, active compounds read low 1.01 | locus YDR150W, strain NUM1, active compounds read low 1 | locus YDR159W, strain sac3, active compounds read low 1 | locus YDR162C, strain NBP2, active compounds read low 1.02 | locus YDR195W, strain ref2 1.02 | locus YDR297W, strain sur2, active compounds read low 1.01 | locus YDR318W, strain mcm21, active compounds read low 1.02 | locus YDR334W, strain swr1, active compounds read low 1.01 | locus YDR335W, strain msn5, active compounds read low 1.02 | locus YDR363W, strain ESC2, active compounds read low 0.963 | locus YDR388W, active compounds read low 1.02 | locus YDR392W, strain spt3, active compounds read low 0.938 | locus YDR502C, strain sam2, active compounds read low 1.01 | locus YEL003W, strain gim4, active compounds read low 1.01 | locus YEL037C, strain rad23, active compounds read low 1.01 | locus YEL061C, strain CIN8 (second series), active compounds read low 1 | locus YEL061C, strain CIN8, active compounds read low 1 | locus YER002W, strain NOP16, active compounds read low 1.01 | locus YER015W, strain faa2, active compounds read low 1.02 | locus YER016W, strain bim1, active compounds read low 1.01 | locus YER110C, active compounds read low 1.02 | locus YER111C, strain swi4, active compounds read low 1.01 | locus YER155C, strain BEM2 (second series), active compounds read low 1.01 | locus YER155C, strain BEM2, active compounds read low 1.01 | locus YER167W, strain BCK2, active compounds read low 1.02 | locus YFR010W, strain ubp6, active compounds read low 1.03 | locus YGL078C, strain dbp3, active compounds read low 1 | locus YGL086W, strain mad1, active compounds read low 0.999 | locus YGL167C, strain pmr1, active compounds read low 1.01 | locus YGL173C, strain kem1, active compounds read low 1.02 | locus YGL227W, strain vid30, active compounds read low 1.01 | locus YGL240W, strain doc1, active compounds read low 1.02 | locus YGL248W, strain PDE1, active compounds read low 0.991 | locus YGL253W, strain hxk2, active compounds read low 1 | locus YGR078C, strain PAC10, active compounds read low 0.991 | locus YGR135W, strain pre9, active compounds read low 1.04 | locus YGR229C, strain SMI1, active compounds read low 1.02 | locus YGR252W, strain gcn5, active compounds read low 1 | locus YHR013C, strain ard1, active compounds read low 0.995 | locus YHR027C, strain rpn1, active compounds read low 1.02 | locus YHR030C, strain SLT2, active compounds read low 1.01 and 1.07 | locus YHR079C, strain IRE1 (second series), active compounds read low 1.01 | locus YHR079C, strain IRE1, active compounds read low 0.985 | locus YHR094C, strain hxt1, active compounds read low 1.02 | locus YHR129C, strain ARP1, active compounds read low 1.01 | locus YHR142W, strain chs7, active compounds read low 1.01 | locus YHR200W, strain rpn10, active compounds read low 1.02 | locus YIL066C, strain RNR3, active compounds read low 1 | locus YIL073C, strain SPO22, active compounds read low 1.08 | locus YIL125W, strain kgd1, active compounds read low 1.01 | locus YIR030C, strain dcg1, active compounds read low 1.01 | locus YJL092W, strain hpr5, active compounds read low 1.01 | locus YJL095W, strain BCK1 (second series), active compounds read low 1.01 | locus YJL095W, strain BCK1, active compounds read low 0.983 and 0.981 | locus YJL115W, strain asf1, active compounds read low 1.02 | locus YJL129C, strain trk1, active compounds read low 1 | locus YJL134W, strain LCB3, active compounds read low 1.01 | locus YJL154C, strain vps35, active compounds read low 1.01 | locus YJL164C, strain tpk1, active compounds read low 0.981 | locus YJL166W, strain qcr8, active compounds read low 1.01 | locus YJL168C, strain set2, active compounds read low 1.01 | locus YJL187C, strain SWE1 (second series), active compounds read low 0.983 | locus YJR043C, strain POL32, active compounds read low 0.973 | locus YJR066W, strain TOR1, active compounds read low 0.933
